Screening data as filed in PubChem BioAssay.
Most compounds without a hit are left out; they make up all but 3.3% or so of the library.
SMARCA2 activ – SMARCA2 (BRM) function activators, primary screen, cell-based, luminescence, high throughput; MG213 cells, MMTV-luciferase reporter, dexamethasone, overnight; 1% of 370,000 active; activation, % at 9.1 µM; in the data active means activation above about 7.8%
esBAF inh – Bmi1 luciferase reporter increase in mESCs, primary screen, esBAF inhibitor project, mouse ES cells, Bmi1 luciferase knock-in, single point; 24 h; 100% = twice the neutral-well signal; reporter increase, % at 12.5 µM; 2% of 350,000 active; in the data active means activation above about 40%;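 further: a rise in the Bmi1 reporter signal indicates esBAF inhibition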
697 NFkB inh – inhibitors of PMA/ionomycin-induced NF-kB reporter, 697 cells, primary screen, B-cell NF-kB inhibitor project, cell-based, luminescence, uHTS. inhibition, % at 4 µM. 0.33% of 330,000 active. AID 435022, 2010. 697 B-cell NF-kB luciferase reporter, 16 h; in the data active means inhibition above about 35%
Jurkat NFkB inh – inhibitors of induced NF-kB luciferase reporter, primary screen, TCR NF-kB activation inhibitor project, cell-based, luminescence, uHTS; Jurkat, PMA/ionomycin-induced NF-kB luciferase reporter; 0.53% of 330,000 active; inhibition, % at 4 µM; in the data active means inhibition above about 50%
Gli-Sufu antag – Gli-Sufu pathway antagonists, primary screen, luciferase luminescence, Sufu-KO-LIGHT cells, uHTS; 0.74% of 340,000 active; AID 588413, 2011; inhibition, % at 5 µM; Sufu-KO-LIGHT fibroblasts, Gli luciferase reporter luminescence;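 active means inhibition above about 55%, limit read from the data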
Jurkat NFkB conf – PMA/ionomycin-induced NF-kB reporter inhibitors, Jurkat retest, confirmation, T-cell NF-kB inhibitor project, cell-based, luminescence, single concentration; shares compounds with Jurkat NFkB inh; Jurkat NF-kB luciferase, 16 h; inhibition, % at 4 µM; 27% of 2,700 active; AID 435020, 2010;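 active means inhibition reaching about 45% at 4 µM in either replicate, limit read from the data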
Numbers stand for hits; . = inactive; ? = inconclusive; / = no result given.

SMILES	SMARCA2 activ	esBAF inh	697 NFkB inh	Jurkat NFkB inh	Gli-Sufu antag	Jurkat NFkB conf
COc1cc(OC)c(OC)cc1/C=N/N(C)c1ccccc1	.	/	.	.	.	/
COc1ccc2oc(C(=O)Nc3ccc(C)cn3)c(C)c2c1	.	?	.	.	.	/
CCCNC(=O)C[C@@H]1C[C@@H]2c3cc(NC(=O)Cc4ccncc4)ccc3O[C@@H]2[C@@H](CO)O1	/	.	/	/	/	/
O=C(COC(=O)C1CC1)Nc1ccc(N=Nc2ccccc2)cc1	.	/	.	.	.	.
CCS(=O)(=O)Nc1ccc2c(c1)C(=O)N(C)[C@@H]1CC[C@H](CC(=O)N3CCOCC3)O[C@@H]1CO2	/	.	/	/	/	/
Cc1cccc(C)c1NS(=O)(=O)c1ccc(-c2cnc(C3CC3)o2)cc1	.	.	.	59.0	57.1	64.5
CCC/C=N/Nc1nc2ccccc2s1	.	/	.	.	.	/
CCC(=O)NC(=S)Nc1ccc(-c2nc3ccc(C)cc3s2)cc1	.	?	.	.	.	/
C[C@@H]1CN([C@H](C)CO)C(=O)c2cc(C#CCN(C)C)cnc2O[C@H]1CN(C)S(=O)(=O)c1cn(C)cn1	/	.	/	/	/	/
COc1ccc(N/N=C/c2c(C(=O)O)ccc3ccccc23)cc1	.	.	.	54	.	.
Cc1ccc(S(=O)(=O)NCC[C@@H]2CC[C@H](NC(=O)c3cccc(F)c3)[C@H](CO)O2)cc1	/	.	/	/	/	/
Cc1nc(NC(=S)NC(=O)c2ccco2)sc1C(=O)N(C)C	.	/	.	.	.	/
CCc1ccccc1NC(=O)CN1CCN(CC(=O)Nc2ccc3c(c2)OC2(CCCCC2)O3)CC1	.	.	/	/	.	/
Oc1ccc(Cl)cc1-c1cc(-c2ccccc2Cl)[nH]n1	.	?	.	.	.	/
CNC[C@@H]1Oc2c(NS(=O)(=O)c3ccc(F)cc3)cccc2C(=O)N([C@H](C)CO)C[C@H]1C	/	.	/	/	/	/
CC(=O)Oc1ccc(-c2csc(Nc3ccccn3)n2)cc1	.	.	/	/	/	/
CC(C)(C)C(=O)NC(=S)Nc1sc2c(c1C(N)=O)CCC2	.	.	.	.	.	/
CCCC(=O)Nc1ccc2c(c1)OC[C@H](C)N(C(=O)C1CCCC1)C[C@H](C)[C@H](OC)CN(C)C2=O	/	.	/	/	/	/
Cc1ccccc1-c1cnc2c(c1)C(=O)N([C@H](C)CO)C[C@H](C)[C@H](CN(C)C(=O)CN(C)C)O2	/	.	/	/	/	/
O=C(N/N=C\c1c(O)ccc2ccccc12)c1ccc(S(=O)(=O)N2CCCCC2)cc1	.	/	.	55	85	73
O=C(NN=Cc1c(O)ccc2ccccc12)c1ccc2c(c1)OCO2	.	.	.	67	.	82
N#C/C(=N\Nc1ccc(Cl)cc1)C(=N)N1CCCCC1	.	/	.	.	.	.
COc1ccc(OC)c(Nc2cc(-c3ccccc3)nc(N)n2)c1	.	/	.	56.5	.	.
C[C@@H]1CCCCO[C@H](CN(C)C(=O)Nc2ccc(F)cc2)[C@@H](C)CN([C@@H](C)CO)C(=O)c2cc(NS(=O)(=O)c3ccc(Cl)cc3)ccc2O1	/	.	/	/	/	/
COc1ccc(CN(C)C[C@H]2Oc3c(NS(=O)(=O)c4ccc(OC)cc4)cccc3C(=O)N([C@H](C)CO)C[C@H]2C)cc1	/	.	/	/	/	/
SMILES	SMARCA2 activ	esBAF inh	697 NFkB inh	Jurkat NFkB inh	Gli-Sufu antag	Jurkat NFkB conf
COc1ccc(Nc2c(-c3ccco3)nc3cccc(C)n23)cc1	.	.	.	.	.	/
CCCC(=O)NC(c1cccs1)c1cc(Cl)c2cccnc2c1O (stereo not given)	.	/	.	.	.	/
COCCNC(=O)C[C@H]1C[C@@H]2c3cc(NS(=O)(=O)c4ccccc4)ccc3O[C@@H]2[C@@H](CO)O1	/	.	/	/	/	/
CC(Oc1ccc(Cl)cc1Cl)C(=O)Nc1ccncc1 (stereo not given)	.	.	.	50.6	.	.
Cc1ccc(S(=O)(=O)CCC(=O)OC2CC(C)OC2=O)cc1 (stereo not given)	.	.	.	.	.	.
CNC[C@@H]1Oc2cc(C#CCOC)ccc2S(=O)(=O)N([C@@H](C)CO)C[C@@H]1C	/	.	/	/	/	/
C(=N\Nc1nc2ccccc2s1)/c1ccccn1	.	/	.	84	75	73
COc1ccc(OCc2cc(/C=N\NC(=O)c3ccccc3)ccc2OC)cc1	.	.	.	54.2	.	.
O=C(CSc1ccccc1)Nc1ccc2c(c1)OCCO2	.	54	.	.	.	.
CN(C)c1ccc(-c2nn3c(-c4ccccc4Cl)nnc3s2)cc1	.	.	.	75	.	63
COc1ccccc1S(=O)(=O)N[C@@H]1C=C[C@@H](CC(=O)N2CCN(C)CC2)O[C@H]1CO	/	.	/	/	/	/
C/C=C/c1cnc2c(c1)C(=O)N([C@H](C)CO)C[C@H](C)[C@@H](CN(C)S(=O)(=O)c1ccc(OC)cc1)O2	/	.	/	/	/	/
Cc1cc(NC(=O)CSc2nc(C3CC3)nc3sc(C)c(C)c23)no1	.	.	.	51	.	.
CC/C(=N/Nc1cccc(C)c1)c1cnnc(SC)n1	.	/	.	.	.	/
Cc1ccc(NC(=O)c2noc3c2CCCCC3)cc1	.	.	.	.	.	.
C[C@H]1CN([C@@H](C)CO)C(=O)c2cc(NS(=O)(=O)c3cn(C)cn3)ccc2O[C@@H]1CN(C)S(=O)(=O)c1ccc(Cl)cc1	/	.	/	/	/	/
CC(C)NC(=O)N(C)C[C@@H]1Oc2ccc(NS(=O)(=O)c3cn(C)cn3)cc2CC(=O)N([C@H](C)CO)C[C@H]1C	/	.	/	/	/	/
O=C(Nc1ccc(NC(=O)C23CC4CC(CC(C4)C2)C3)cn1)c1ccco1	.	49	.	.	.	.
CCn1c(/C=C/N(C(C)=O)c2ccccc2)[n+](CCCS(=O)(=O)[O-])c2cc(Cl)c(Cl)cc21	.	/	.	.	.	/
C[C@H]1CN([C@@H](C)CO)C(=O)CCCn2cc(nn2)CO[C@H]1CN(C)C(=O)Cc1ccccc1	/	.	/	/	/	/
CCOC(=O)c1sc(NC(=O)c2ccccc2)cc1C	.	57	.	.	.	.
CCCCn1c(=N)n(CC(=O)c2ccc(Br)s2)c2ccccc21	.	.	.	.	.	/
CCOC(=O)c1c(C)[nH]c(C)c1C(=O)COC(=O)/C=C/c1ccc(OC)cc1	.	/	.	51	.	.
O=C(Cc1ccc(N2CCNC2=O)cc1)N1CCCC(Nc2ccc(F)c(F)c2)C1 (stereo not given)	.	.	.	63	.	.
